This is one part of a sample in which hits are shown more often than they occur.
GBA activity up: increases beta-glucosidase activity in Gaucher fibroblasts; P04062; 0.44% of 30,000 active; activation, % at 10 µM; L444P Gaucher fibroblasts, 4-MU-glucoside fluorescence, 3 days; in the data active means activation above about 65%;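 further: 0% = vehicle wells and 100% = positive control wells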
* marks the source's active call; other numbers are inactive results.

SMILES	GBA activity up
Cc1cccn2c(=O)c(C=Nc3ccc(Cl)cc3)c(NCCO)nc12	67.6*
CC(C)n1c(SCC(N)=O)nc2c1c(=O)[nH]c(=O)n2C	11.7
CC(C)NC(=O)Cn1nnc(-c2cccc(NC(=O)c3ccccc3F)c2)n1	-19.9
CCN(CC)S(=O)(=O)c1cccc(-c2nnc(SCc3nnc(-c4cccs4)o3)n2N)c1	-4.6
CC1CCN(C(=O)CSc2ccc3nnc(-c4ccc(F)cc4)n3n2)CC1	29.5
C/C=C/CSc1nc2c(c(=O)[nH]c(=O)n2C)n1C(C)C	-56.2
FC(F)(F)c1ccc(N2CCOCC2)c(Nc2nc3ccccc3n3cnnc23)c1	75.2*
COc1ccc(OC)c(S(=O)(=O)Nc2ccc(O)c(Sc3ncn[nH]3)c2)c1	14.8
CCCNS(=O)(=O)c1ccc(C(=O)NCC2CCCO2)cc1 (centres undefined)	-29.6
O=C(CCOc1ccccc1)NCC(c1ccco1)N1CCCCC1 (centres undefined)	-8.0
COCCCN1C(=O)C(=O)/C(=C(/O)c2ccc(C)cc2)C1c1ccccc1 (centres undefined)	-9.1
O=C(NCc1n[nH]c(=S)n1-c1ccccc1)c1ccco1	32.3
Cc1ccc(-n2c(=O)cc(NCc3cccnc3)[nH]c2=O)cc1	0.1
CC(=O)c1ccc2c(c1)Nc1ccccc1S2	70.8*
Clc1ccc(C2=Nn3c(nnc3-c3cccnc3)SC2)s1	-14.3
C=CCOc1ccc(CNc2nn[nH]n2)cc1	-16.6
Cc1cccn2c(=O)c(C=Nc3ccccc3)c(NCCO)nc12	-23.0
CCOc1ccccc1C1C(C(N)=O)=C(C)Nc2nc(-c3cccc(C)c3)nn21 (centres undefined)	-37.5
CC1CCN(Cc2nc3c(c(=O)n(C)c(=O)n3C)n2CCN2CCOCC2)CC1	1.9
Cc1cccc(NC(=O)C2CC(O)CN2C(=O)OCc2ccccc2)c1 (centres undefined)	20.6
COc1cccc(-c2n[nH]c(=S)n2Cc2ccco2)c1OC	6.1
CC(C)(C)NC(=O)CSc1ncnc2c1nnn2Cc1ccccc1Cl	-20.0
CC(=O)n1c2ccccc2c2c1c1ccccc1n2C	6.9
O=C(Nc1ccc(N2C(=O)C3C4C=CC(C4)C3C2=O)cc1)Nc1cccnc1 (centres undefined)	-3.9
CC(=O)Cc1nsc(NC(=O)c2ccc(COc3ccccc3)o2)n1	-7.9
SMILES	GBA activity up
Cc1nc2ccc(C(C(F)(F)F)(C(F)(F)F)C(F)(F)F)cc2[nH]1	-12.7
CCOC(=O)C(C)Sc1nc(-c2ccc(OC)cc2)nc2c1c(=O)n(C)c(=O)n2C (centres undefined)	1.2
O=C(CN1C(=O)c2ccccc2S1(=O)=O)NCc1ccccn1	-13.4
Cc1ccc(C)c(/C(O)=C2\C(=O)C(=O)N(CCCn3ccnc3)C2c2ccncc2)c1 (centres undefined)	84.4*
CN=C1SC(CC(=O)Nc2cccc(C(F)(F)F)c2)C(=O)N1C (centres undefined)	135.1*
CCCCN1c2cc(C)c(O)cc2C(C(=O)OCC)C1C (centres undefined)	-16.4
CCCCS(=O)(=O)Nc1ccc(C(=O)NCC2CCCO2)cc1 (centres undefined)	-10.1
COc1ccccc1C1N(c2ccc(F)cc2)C(=O)C2CCCN21 (centres undefined)	-5.8
COc1ccc(OC)c(C(=O)CSc2nnc(-c3cccnc3)n2C)c1	-8.1
Nc1nc(SCC(=O)C23CC4CC(CC(C4)C2)C3)n[nH]1	-17.0
Cc1cccc(NC(=O)c2cnc3n(c2=O)CCS3)c1	-8.1
CC1=C(C(N)=O)C(c2cccs2)n2nc(-c3cccc(C)c3)nc2N1 (centres undefined)	90.9*
Cc1cccc(OC(C)C(=O)N(Cc2cccs2)C2CCS(=O)(=O)C2)c1C (centres undefined)	5.6
